This is an account of results in PubChem BioAssay AID1345085 (National Center for Advancing Translational Sciences (NCATS), 2018).

Inconclusive results are not listed. Unmarked numbers belong to inactive results. The source made the active and inactive calls. Calls come from the whole dose curve; as a rule, active = well fitted cell-killing curve with a large enough effect; inconclusive = small, poorly fitted or top-dose-only effect, or effect the other way; inactive = no such curve, though single readings can be large or run the other way.
% is set by controls: 0 for no effect and ±100 for the full control effect; potency is the fitted concentration of half-maximal effect.

This experiment has as its system CAOV3. Nature of the experiment: Confirmatory qHTS for gynecologic anti-cancer compounds from libraries of approved drugs and bioactive compounds. Note: nearly all actives have a fitted effect of over 55% in size. The settings on record: gynecologic cancer cell panel viability, ATPlite luminescence, 48 h; series mostly up to 57.6 µM. The method in brief: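 Seeding 1,000 cells per well preceded overnight (16 h) attachment, after which 48 h drug treatment across 57.5 uM–0.977 nM (11 points) was applied. Remaining cellular ATP, detected by ATPlite luminescence, defined IC50.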
Background: Quantitative high-throughput screening tests each substance at several concentrations.
For `COc1cc(N2CCC(N3CCN(C)CC3)CC2)ccc1Nc1ncnc(Nc2ccccc2S(=O)(=O)C(C)C)n1`, the Potency was 15.3 µM (active).
On the same count and under the same terms, the same measure for `CN(C)/N=N/c1nc[nH]c1C(N)=O`: “inactive”; for `O=C(NOC[C@H](O)CO)c1ccc(F)c(F)c1Nc1ccc(I)cc1F`: “inactive”.
For the molecule `Cn1cnc2c(F)c(Nc3ccc(Br)cc3Cl)c(C(=O)NOCCO)cc21`, the Potency entry was “inactive”.
Still for that read-out and setting: under `NS(=O)(=O)OC[C@@H]1C[C@@H](n2ccc3c(N[C@H]4CCc5ccccc54)ncnc32)C[C@@H]1O` stands 3.06 µM (active).
On to `O=C(c1ccc(F)c(F)c1Nc1ccc(I)cc1F)N1CC(O)([C@@H]2CCCCN2)C1`, for which the Potency was 27.3 µM (active).
In the case of `Cc1nc(Nc2ncc(C(=O)Nc3c(C)cccc3Cl)s2)cc(N2CCN(CCO)CC2)n1`, the Potency is 24.3 µM (active).
On to `COc1cc2c(cc1-c1c(C)noc1C)ncc1[nH]c(=O)n(C(C)c3ccccn3)c12` (centres undefined), for which the Potency was 1.09 µM (active).
Regarding `CC(Oc1cc(-n2cnc3ccc(CN4CCN(C)CC4)cc32)sc1C(N)=O)c1ccccc1C(F)(F)F` (centres undefined), the Potency was 27.3 µM (active).
With `CC[C@@]1(O)C(=O)OCc2c1cc1n(c2=O)Cc2c-1nc1ccccc1c2/C=N/OC(C)(C)C`, the Potency was 0.0968 µM (active).
The same measure, in the same setting: under `NC(=O)c1cnc(-c2ccc(C3(N)CCC3)cc2)c(-c2ccccc2)c1` stands 30.6 µM (active).
Still for that read-out and setting: under `C[C@]12CCC(=O)C=C1CC[C@@H]1[C@@H]2[C@@H](O)C[C@@]2(C)[C@H]1CC[C@]2(O)C(=O)CO` stands “inactive”; under `Oc1cn2c(n1)Nc1ccc(Cl)c(Cl)c1C2`, “inactive”.
Same read-out and setting: the same measure for `Cc1cnc(Nc2ccc(OCCN3CCCC3)cc2)nc1Nc1cccc(S(=O)(=O)NC(C)(C)C)c1`: 7.69 µM (active); for `CC(=O)c1cnc2ccc(-c3cc(Cl)c(O)c(Cl)c3)nc2c1NC1CCC(CN(C)C)CC1` (centres undefined): 0.157 µM (active); for `Cc1cc(Nc2nc(N[C@@H](C)c3ncc(F)cn3)ncc2Cl)n[nH]1`: 7.69 µM (active).
In the case of `Nc1ncnc2c1ncn2[C@@H]1O[C@H](CO)C[C@H]1O`, the Potency entry is “inactive”.
The same measure, in the same setting: under `Cc1cnc(Nc2cccc(CN3CCOCC3)c2)nc1Nc1cccc(S(=O)(=O)NC(C)(C)C)c1` stands 10.9 µM (active).
`Cc1ccc(-n2[nH]c(C)c(N=Nc3cccc(-c4cccc(C(=O)O)c4)c3O)c2=O)cc1C`: the Potency was 27.3 µM (active).
The same measure, in the same setting: under `Cc1nc(N)sc1-c1ccnc(Nc2ccc(N3CCOCC3)cc2)n1` stands 3.43 µM (active).
Same read-out and setting: under `N#CC1(c2cccc(C(=O)Nc3cc(Oc4ccc5nc(NC(=O)C6CC6)sc5n4)ccc3F)c2Cl)CC1` stands “inactive”; under `Fc1cc(-c2cccc3ncc(-c4cnn(C5CCNCC5)c4)nc23)cc(F)c1CN1CCOCC1`, 27.3 µM (active).
Same read-out and setting: under `CCCC(=O)O[C@]1(C(=O)CCl)[C@@H](C)C[C@H]2[C@@H]3CCC4=CC(=O)C=C[C@]4(C)[C@@]3(F)C(=O)C[C@@]21C` stands “inactive”.
As to `CCCCN(CCCC)C(=O)CN1C[C@H](c2ccc3c(c2)OCO3)[C@@H](C(=O)O)[C@@H]1c1ccc(OC)cc1`, the Potency entry is “inactive”.
As to `Cc1cnc(CNC(=O)c2c(=O)c3ccc(N4CCCN(C)CC4)nc3n3c2sc2ccccc23)cn1`, the activity change, negative = viability loss is 22.5% [at 10.7 µM].
As to `S=c1nc[nH]c2nc[nH]c12`, the Potency was 0.769 µM (active).
Turning to `Cn1c(=O)c(-c2c(Cl)cccc2Cl)cc2cnc(Nc3cccc(C(=O)O)c3)nc21`, the Potency was 2.73 µM (active).
Same read-out and setting: the same measure for `Cc1cc(Nc2cc(N3CCN(C)CC3)nc(Sc3ccc(NC(=O)C4CC4)cc3)n2)n[nH]1`: “inactive”; for `CN(C)C(CCOc1cccc2ccccc12)c1ccccc1` (centres undefined): 30.6 µM (active).
The same measure, in the same setting: the same measure for `Cc1c(C)n(Cc2ccc(-c3ccccc3C(=O)O)cc2)c2ccc(C(=O)N[C@@H](C)c3ccc([N+](=O)[O-])cc3)cc12`: “inactive”.
Turning to `CC(C)CC(=O)Nc1n[nH]c2c1CN(C(=O)C1CCN(C)CC1)C2(C)C`, the Potency was 1.22 µM (active).
Consider `C=CC(=O)Nc1cccc(Oc2nc(Nc3ccc(N4CCN(C)CC4)cc3)ncc2Cl)c1`, for which the Potency is 19.3 µM (active).
The same measure, in the same setting: the same measure for `Cc1cc(SCc2sc(-c3ccc(C(F)(F)F)cc3)nc2C)ccc1OCC(=O)O`: “inactive”; for `Cc1cc(C(=O)N2CCN(c3cccc(Cl)c3)CC2)n(-c2ccccc2)n1`: “inactive”.
